From PubChem BioAssay (NCATS)
Values joined by “and” are separate entries in the source; they are usually repeats but may differ in a detail not shown here. Equal entries are not always repeated. Inconclusive results are not listed. Active and inactive are the calls of the source. The call rests on the fitted dose curve; in most records, active means well fitted curve in the direction sought with a large enough effect; inconclusive means small, poorly fitted or top-dose-only effect, or another doubt; inactive means no such curve, though single readings can be large; an effect the other way counts as inactive or inconclusive. Square brackets hold non-standard residues; d marks the D form. Peptide text beside a SMILES is read from it. ξ: configuration not given here. ξLac(3-iPr) = CC(C)CC(O)C(=O)O; NMeV = CN[CH](C(=O)O)C(C)C; NMeA = CN[CH](C)C(=O)O; βAla = NCCC(=O)O

How the values were obtained:
[1] = molecular target: Cellular tumor antigen p53 (Homo sapiens) (UniProt P04637); test: Primary qHTS for small molecule compounds that upregulate eGFP-tagged delta133p53alpha (in N-terminal) cells. (AID 2060322); conditions: NCI-H358 eGFP-delta133p53alpha fluorescence, 24 h; activation: hits give high values; further: nearly all actives have a fitted effect of over 75% in size; further: potency means the concentration at half of the fitted maximal effect;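 on activation: series mostly up to about 56 µM; 0% = DMSO vehicle and 100% = reference activator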
Chain of Cellular tumor antigen p53 (Homo sapiens) (P04637 whole entry, looked up): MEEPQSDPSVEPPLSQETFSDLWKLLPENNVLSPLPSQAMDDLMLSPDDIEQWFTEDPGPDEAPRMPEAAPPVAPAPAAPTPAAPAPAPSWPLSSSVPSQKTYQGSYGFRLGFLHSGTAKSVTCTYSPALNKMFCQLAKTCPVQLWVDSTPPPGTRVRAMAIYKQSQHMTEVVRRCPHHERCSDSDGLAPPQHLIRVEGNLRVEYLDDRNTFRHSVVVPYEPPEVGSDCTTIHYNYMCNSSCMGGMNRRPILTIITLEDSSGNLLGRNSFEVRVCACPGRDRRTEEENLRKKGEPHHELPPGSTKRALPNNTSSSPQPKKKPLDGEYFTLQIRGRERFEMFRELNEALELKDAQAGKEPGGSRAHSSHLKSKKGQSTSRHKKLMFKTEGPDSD
How it was run: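 NCI-H358 cells pre-induced 24 h with 10 ng/ml doxycycline to express N-terminal eGFP-delta133p53alpha, then dosed 24 h at 37C without doxycycline; fixed, Hoechst-stained, GFP intensity by laser scanning cytometry, normalized to DMSO (0%) and 57.5 uM 5-azacytidine (100%).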

[2] = molecular target: Aldehyde dehydrogenase, mitochondrial (Homo sapiens) (UniProt P05091); test: qHTS for Inhibitors of the Aldehyde Dehydrogenase Family (ALDH2) Primary screen (AID 2061308);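 further: plate controls were vehicle for no effect and reference inhibitor for full effect; nearly all actives have a fitted effect of over 55% in size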
[3] = molecular target: Retinaldehyde dehydrogenase 3 (Homo sapiens) (UniProt P47895); test: qHTS for Inhibitors of the Aldehyde Dehydrogenase Family (ALDH1A3) Primary screen (AID 2061315);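 further: plate controls were DMSO vehicle for no effect and reference inhibitor for full effect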
[4] = BET inhibitor-based combinations targeting novel dependencies in MECOM-rearranged (r) AML: SET-2 cell line (AID 2202231); conditions: SET-2 AML cells viability, CellTiter-Glo luminescence, 48 h; viability: hits give low values, concentration not given here; further: nearly all actives have a fitted effect of over 35% in size; further: potency means the concentration at half of the fitted maximal effect;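 on viability: plate controls were DMSO treated cells for no effect and wells without cells for full effect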
How it was run: (§1)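 Luminescent ATP readout (CellTiter-Glo) after 48 hr drug exposure gives viability. Curves span 11 concentrations and are normalized to DMSO and empty wells. Activity is reported as area under the curve and its Z-transform within each cell line.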

[5] = BET inhibitor-based combinations targeting novel dependencies in MECOM-rearranged (r) AML: AML-191 cell line (AID 2202236; further: nearly all actives have a fitted effect of over 35% in size; further: potency means the concentration at half of the fitted maximal effect)
How it was run: as §1

[6] = BET inhibitor-based combinations targeting novel dependencies in MECOM-rearranged (r) AML: AML-194 cell line (AID 2202237; further: nearly all actives have a fitted effect of over 40% in size; further: potency means the concentration at half of the fitted maximal effect)
How it was run: as §1

[7] = BET inhibitor-based combinations targeting novel dependencies in MECOM-rearranged (r) AML: OCI-AML3 cell line (AID 2202232); conditions: Potency: OCI-AML3 viability; further: nearly all actives have a fitted effect of over 35% in size; further: potency means the concentration at half of the fitted maximal effect
How it was run: as §1

[8] = BET inhibitor-based combinations targeting novel dependencies in MECOM-rearranged (r) AML: MV-4-11 cell line (AID 2202233); further: nearly all actives have a fitted effect of over 45% in size; further: potency means the concentration at half of the fitted maximal effect
How it was run: (§2)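 Luminescent ATP readout (CellTiter-Glo, 15 min at room temperature) after 48 hr drug exposure gave viability. Dose-response curves, normalized to DMSO and empty-well controls, were summarized as area under the curve and its mean-centred Z-score.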

[9] = BET inhibitor-based combinations targeting novel dependencies in MECOM-rearranged (r) AML: HNT-34 cell line (AID 2202234);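 further: plate controls were vehicle wells for no effect and cell-free wells for full effect; nearly all actives have a fitted effect of over 35% in size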
How it was run: as §2

[10] = BET inhibitor-based combinations targeting novel dependencies in MECOM-rearranged (r) AML: UCSD-AML1 cell line (AID 2202235); further: nearly all actives have a fitted effect of over 40% in size; further: potency means the concentration at half of the fitted maximal effect
How it was run: as §2

[11] = molecular target: Aldehyde dehydrogenase 1A1 (Homo sapiens) (UniProt P00352); test: qHTS for Inhibitors of the Aldehyde Dehydrogenase Family (ALDH1A1) Confirmatory screens (AID 2061316); further: nearly all actives have a fitted effect of over 65% in size; further: potency means the concentration at half of the fitted maximal effect
[12] = molecular target: Retinaldehyde dehydrogenase 3 (Homo sapiens) (UniProt P47895); test: qHTS for Inhibitors of the Aldehyde Dehydrogenase Family (ALDH1A3) Confirmatory screens (AID 2061311); further: on the % scale 0 is the no-effect control and ±100 the full control effect; nearly all actives have a fitted effect of over 60% in size

COc1cc2c(cc1OC)[C@@]13CCN4CC5=CCO[C@H]6CC(=O)N2[C@H]1[C@H]6[C@H]5C[C@H]43
inactive: activation [1] -22.1% | Potency [2] | Potency [3]

Cc1cc(SCc2sc(-c3ccc(C(F)(F)F)c(F)c3)nc2C)ccc1OCC(=O)O
inactive: activation [1] -16% and 31% | Potency [2] | Potency [3] | viability [4] 99.6% | Potency [5] | Potency [6]

COC(=O)C1(C)CCC(O)C2(C)c3cc(O)c(C(C)C)cc3C(O)C(OC(C)=O)C12 (stereo not given)
inactive: activation [1] -2.68% | Potency [2] | Potency [3]

CCC(C)C1NC(=O)C2CCCN2C(=O)C(CC(C)C)OC(=O)CCNC(=O)C(C)N(C)C(=O)C(C(C)C)N(C)C1=O (stereo not given) (cyclo([ξLac(3-iPr)]PI[NMeV][NMeA][βAla]); configuration not given here)
inactive: activation [1] -7.14% | Potency [2] | Potency [3]

CC(=O)OC[C@]12C[C@H](O)C(C)=C[C@H]1O[C@@H]1[C@H](O)[C@@H](OC(C)=O)[C@@]2(C)[C@]12CO2
active: Potency [1] 0.083 µM
inactive: Potency [2] | Potency [3]

C[C@H]1O[C@@H](O[C@H]2[C@@H](O)C[C@H](O[C@H]3[C@@H](O)C[C@H](O[C@H]4CC[C@@]5(C)[C@H](CC[C@@H]6[C@@H]5CC[C@]5(C)[C@@H](C7=CC(=O)OC7)CC[C@]65O)C4)O[C@@H]3C)O[C@@H]2C)C[C@H](O)[C@@H]1O
inactive: activation [1] 5.34% | Potency [2] | Potency [3]

CC1(N2CCC(n3c([C@@H]4CCCNC4)nc4ccccc43)CC2)CCCCCCC1
inactive: activation [1] 44.9% and 4.3% | Potency [2] | Potency [3]
active: Potency [7] 16.6 µM | Potency [8] 16.6 µM | Potency [5] 20.9 µM | Potency [6] 26.3 µM

NC(=O)[C@@H](CC1CC1)[C@@H](CCC(F)(F)F)C(=O)N[C@H]1N=C(c2ccccc2)c2cccc(F)c2NC1=O
inactive: activation [1] -1.79% | Potency [2] | Potency [3] | Potency [7] | Potency [8] | Potency [9] | Potency [10] | Potency [5] | Potency [6]

CC(=O)OC[C@]12C[C@H](OC(=O)CC(C)C)C(C)=C[C@H]1O[C@@H]1[C@H](O)C[C@@]2(C)[C@]12CO2
inactive: Potency [2] | Potency [3]
active: Potency [1] 3.7 µM

CN1CCc2cc3c(cc2[C@H]1[C@@H]1OC(=O)c2c1ccc1c2OCO1)OCO3
inactive: activation [1] -11% | Potency [2] | Potency [3]

CN1C(=O)c2ccccc2NC(=O)C1Cc1ccccc1 (stereo not given)
inactive: activation [1] -18.3% | Potency [2] | Potency [3]

CC1CCCCCC(=O)c2c(O)cc(O)cc2CC(=O)O1 (stereo not given)
inactive: activation [1] -18.3% | Potency [2] | Potency [3]

COc1ccc(C(=O)c2c(C)n(CCN3CCOCC3)c3ccccc23)cc1
inactive: activation [1] 1.02%
active: Potency [4] 8.33 µM | Potency [8] 2.63 µM | Potency [10] 1.86 µM | Potency [6] 1.48 µM

CCC(C)/C=C(C)/C=C/C1=CC2=C(Cl)C(=O)C(C)(OC(C)=O)C(=O)C2=CO1 (stereo not given)
inactive: activation [1] -16% | Potency [3]

Cc1ncc(OC[C@@]2(c3cccc(F)c3)C[C@H]2C(=O)Nc2ccc(F)cn2)c(C)n1
inactive: activation [1] -13.1% | viability [4] 92.7% | Potency [9] | Potency [10] | Potency [5] | Potency [6]

CSCC[C@@H](NC(=O)[C@@H](Cc1ccccc1)NC(=O)CNC(=O)CNC(=O)[C@@H](N)Cc1ccc(O)cc1)C(=O)O
inactive: activation [1] 22.9% | viability [4] 119% | Potency [7] | Potency [8] | Potency [9] | Potency [5]

CN1CN(c2ccccc2)C2(CCN(CCCC(=O)c3ccc(F)cc3)CC2)C1=O
inactive: activation [1] 23.7% | Potency [3]
active: Potency [11] 22.5 µM

CN(C)[C@@H]1C(=O)C(C(N)=O)=C(O)[C@@]2(O)C(=O)C3=C(O)c4c(O)ccc(Cl)c4[C@@](C)(O)C3C[C@@H]12 (stereo not given in full)
active: Potency [1] 23.9 µM
inactive: Potency [12] | Potency [3] | Potency [11]

CN1[C@H]2CC(O)C[C@H]1[C@H]1O[C@H]12 (stereo not given in full)
inactive: activation [1] -21% | viability [4] 118% | Potency [9] | Potency [5] | Potency [6]

Cc1sc2c(c1C)C(c1ccc(Cl)cc1)=N[C@@H](CC(=O)OC(C)(C)C)c1nnc(C)n1-2
inactive: activation [1] -35.4% and 15.6%
active: Potency [4] 0.59 µM | Potency [7] 0.263 µM | Potency [8] 0.209 µM | Potency [5] 0.662 µM

CCCC[N+]1(C)[C@H]2CC(OC(=O)[C@H](CO)c3ccccc3)C[C@H]1[C@H]1O[C@H]12 (stereo not given in full)
inactive: activation [1] -13.2% | viability [4] 109% | Potency [7] | Potency [8] | Potency [6]
